Results reported in PubChem BioAssay.
Calls of active or inactive are those of the source. Unless noted, no stated cut-off is given here; in the data, active means inhibition above about 42%; inactive means the rest.

System: not listed separately
Assay: StAR promoter reporter inhibitors, counter-screen for LRH-1 inverse agonist project, cell-based, luminescence, high throughput (AID 651611; in the data active means inhibition above about 28%)
Conditions: StAR promoter luciferase reporter counterscreen, at 3.6 µM, active compounds read high

**Q.** Which inhibition does the source give for `CCOc1ccc(CCNC(=O)COC(=O)CCc2cc(OC)c(OC)c(OC)c2)cc1OCC` here?
**A.** 2.32% (inactive)

**Q.** For `O=C(NCCN1C(=O)S/C(=C\c2ccc(OC(F)F)cc2)C1=O)c1cnccn1`, which inhibition is on record?
**A.** 44% (active)

**Q.** For `O=C(Nc1ccc2oc(-c3ccccc3F)nc2c1)c1ccc([N+](=O)[O-])o1`, which inhibition is on record?
**A.** -5.27% (inactive)

**Q.** For `CCOc1ccc(NC(=O)COC(=O)C2COc3ccccc3O2)cc1` (centres undefined), which inhibition is on record?
**A.** -6.6% (inactive)

**Q.** Which inhibition does the source give for `Cc1cc2oc(C(=O)NCc3ccncc3)c(C)c2cc1C` here?
**A.** -3.56% (inactive)

**Q.** For `O=C(COc1cccc2c1CCNC2=O)Nc1cccc(C(F)(F)F)c1`, which inhibition is on record?
**A.** 5.78% (inactive)

**Q.** Which inhibition does the source give for `O=C(NC(NNc1ccc([N+](=O)[O-])cc1)(C(F)(F)F)C(F)(F)F)c1ccccc1Cl` here?
**A.** 7.51% (inactive)

**Q.** For `O=[N+]([O-])c1ccc(/C=N/Nc2ccnc3cc(Cl)ccc23)o1`, which inhibition is on record?
**A.** -10.6% (inactive)

**Q.** With `CC(=O)COc1ccc2c(-c3cccc([N+](=O)[O-])c3)cc(=O)oc2c1` as the molecule, how does the inhibition read?
**A.** 7.05% (inactive)

**Q.** Which inhibition does the source give for `OC[C@@H]1CN(Cc2ccc(-c3ccccc3)cc2)C[C@H](n2cnc3c(NC4CCC4)ncnc32)O1` here?
**A.** 16.5% (inactive)

**Q.** With `COC(=O)c1ccc(NC(=O)CSc2ccc(-c3ccccn3)nn2)cc1` as the molecule, how does the inhibition read?
**A.** -13.3% (inactive)

**Q.** For `COc1ccc(C2=CC(=O)OC3(CCCCC3)O2)cc1`, which inhibition is on record?
**A.** 15.4% (inactive)

**Q.** For `Cc1cc(SC#N)cc(C)c1NC(=O)CCl`, which inhibition is on record?
**A.** 27.4% (inactive)

**Q.** Which inhibition does the source give for `O=C(COc1ccc2c3c(c(=O)oc2c1)CCCC3)NCc1ccccn1` here?
**A.** 2.43% (inactive)

**Q.** For `Cc1sc2ncnc(NCCc3ccc(S(N)(=O)=O)cc3)c2c1C`, which inhibition is on record?
**A.** 14.7% (inactive)

**Q.** Which inhibition does the source give for `Cc1ccc(N2CC(C(=O)Nc3nc4ccc(S(C)(=O)=O)cc4s3)CC2=O)cc1C` (centres undefined) here?
**A.** 11.2% (inactive)

**Q.** Which inhibition does the source give for `Cc1ccc2[nH]c3c(c2c1)CCN1C(=O)OC(C)(C)C31C` (centres undefined) here?
**A.** 10.6% (inactive)

**Q.** Which inhibition does the source give for `CCn1c2ccccc2c2cc(/C=N/n3cnnc3)ccc21` here?
**A.** -4.6% (inactive)

**Q.** Which inhibition does the source give for `COc1cccc(COC(=O)C2CC(=O)N(Cc3ccco3)C2)c1OC` (centres undefined) here?
**A.** 12% (inactive)

**Q.** For `CS(=O)(=O)N1CCc2cc(-c3csc(NC(=O)Cc4cccs4)n3)ccc21`, which inhibition is on record?
**A.** 12.6% (inactive)

**Q.** Which inhibition does the source give for `CC(=O)C(C(C)=O)c1c(Cl)c(O)c(O)c2c(C(=O)c3ccccc3)coc12` here?
**A.** 73.1% (active)

**Q.** Which inhibition does the source give for `CC(Oc1ccc(S(=O)(=O)N2CCCC2)cc1[N+](=O)[O-])C(=O)NC(C)c1ccccc1` (centres undefined) here?
**A.** 4.94% (inactive)

**Q.** For `O=[N+]([O-])c1cnccc1Nc1ccc(Cl)cc1`, which inhibition is on record?
**A.** 15.6% (inactive)

**Q.** For `Cc1cc(=O)oc2cc(OCC(=O)N3CCN(C(=O)C4COc5ccccc5O4)CC3)ccc12` (centres undefined), which inhibition is on record?
**A.** 21.1% (inactive)

Molecular target: Nuclear receptor subfamily 5 group A member 2 (Homo sapiens) (UniProt O00482)
Assay: NR5A2 activity suppression in reporter cells – cell-based, luminescence, confirmation (AID 651613);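 further: HEK293T cells co-transfected with LRH-1 and StAR promoter luciferase reporter; 0% = vehicle wells and 100% = parental cells lacking receptor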
Conditions: cell-based LRH-1 luciferase reporter, inverse agonism; at 3.6 µM; active compounds read high

Chain of Nuclear receptor subfamily 5 group A member 2 (Homo sapiens) (O00482 whole entry, looked up): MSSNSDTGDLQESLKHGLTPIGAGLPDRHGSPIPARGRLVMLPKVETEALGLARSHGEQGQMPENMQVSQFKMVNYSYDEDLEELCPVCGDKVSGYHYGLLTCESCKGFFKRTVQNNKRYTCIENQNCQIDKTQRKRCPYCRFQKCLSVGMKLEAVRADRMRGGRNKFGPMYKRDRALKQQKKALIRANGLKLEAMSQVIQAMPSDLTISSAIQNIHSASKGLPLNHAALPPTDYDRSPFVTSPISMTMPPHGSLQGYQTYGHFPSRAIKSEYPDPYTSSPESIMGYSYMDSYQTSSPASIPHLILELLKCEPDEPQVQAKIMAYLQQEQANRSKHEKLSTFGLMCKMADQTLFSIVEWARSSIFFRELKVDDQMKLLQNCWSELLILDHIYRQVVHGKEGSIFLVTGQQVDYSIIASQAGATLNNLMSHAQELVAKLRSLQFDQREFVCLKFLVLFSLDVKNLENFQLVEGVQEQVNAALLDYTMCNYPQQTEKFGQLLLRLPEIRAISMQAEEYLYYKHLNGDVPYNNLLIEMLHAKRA

**Q.** Which inhibition does the source give for `CCN(CC)c1nc(-c2ccccn2)nc(-c2ccccc2)c1C#N` here?
**A.** 53.4% (active)

**Q.** For `COc1ccc(-c2cc(NC=O)c3ncc(-c4ccc(OC)c(OC)c4)n3c2)c(OC)c1`, which inhibition is on record?
**A.** 53.5% (active)

**Q.** With `CCn1c2ccccc2c2cc(/C=N/n3c(-c4cc(C)[nH]n4)n[nH]c3=S)ccc21` as the molecule, how does the inhibition read?
**A.** 4.98% (inactive)

**Q.** With `O=C(N/N=C/c1cc2c3c(c1O)CCCN3CCC2)c1ccccc1O` as the molecule, how does the inhibition read?
**A.** 103% (active)

**Q.** Which inhibition does the source give for `Cc1cc(C)c2c(=O)[nH]c(SCC(=O)Nc3ccc(Br)cc3)nc2n1` here?
**A.** 47.8% (active)

**Q.** For `O=C(Cc1c(F)cccc1Cl)Nc1ccncc1`, which inhibition is on record?
**A.** 45% (active)

**Q.** For `Nc1cccc(OCCCCCOc2cccc(N)c2)c1`, which inhibition is on record?
**A.** 41.7% (active)

**Q.** Which inhibition does the source give for `O=C1C=C(NCc2ccco2)C2(CCCCC2)O1` here?
**A.** 43.1% (active)

**Q.** Which inhibition does the source give for `Cc1onc(-c2c(F)cccc2Cl)c1C(=O)Oc1ccccc1` here?
**A.** 41.9% (active)

**Q.** For `COC(=O)c1ccc(NC(=O)CSc2nc3ncccc3[nH]2)cc1`, which inhibition is on record?
**A.** 50.8% (active)

**Q.** Which inhibition does the source give for `Oc1[nH]c2ccc(Br)cc2c1N=NC(=S)N1CCOCC1` here?
**A.** 93.8% (active)

**Q.** For `Nc1nc2ccccc2cc1C(=O)NCc1ccc(-c2ccccc2)cc1`, which inhibition is on record?
**A.** 59.4% (active)

**Q.** Which inhibition does the source give for `O=C(Nc1cccc2ccccc12)c1ccc([N+](=O)[O-])o1` here?
**A.** 68.5% (active)

**Q.** With `Cc1onc(-c2ccccc2Cl)c1C(=O)O/N=C(\N)c1ccc([N+](=O)[O-])o1` as the molecule, how does the inhibition read?
**A.** 66.3% (active)

**Q.** Which inhibition does the source give for `COC(=O)c1ccc(CNC(=O)COC(=O)c2cc(Cl)nc(Cl)c2)cc1` here?
**A.** 52.4% (active)

**Q.** Which inhibition does the source give for `Cc1cccc(NC(=O)CSc2ccc(-c3ccco3)nn2)c1C` here?
**A.** 44.6% (active)

**Q.** Which inhibition does the source give for `CCOc1ccc(CCNC(=O)COC(=O)CCc2cc(OC)c(OC)c(OC)c2)cc1OCC` here?
**A.** 50.1% (active)

**Q.** For `O=C(NCCN1C(=O)S/C(=C\c2ccc(OC(F)F)cc2)C1=O)c1cnccn1`, which inhibition is on record?
**A.** 30.1% (inactive)

**Q.** Which inhibition does the source give for `O=C(Nc1ccc2oc(-c3ccccc3F)nc2c1)c1ccc([N+](=O)[O-])o1` here?
**A.** 46% (active)

**Q.** Which inhibition does the source give for `CCOc1ccc(NC(=O)COC(=O)C2COc3ccccc3O2)cc1` (centres undefined) here?
**A.** 35.4% (inactive)

**Q.** With `Cc1cc2oc(C(=O)NCc3ccncc3)c(C)c2cc1C` as the molecule, how does the inhibition read?
**A.** 36.2% (inactive)

**Q.** Which inhibition does the source give for `O=C(COc1cccc2c1CCNC2=O)Nc1cccc(C(F)(F)F)c1` here?
**A.** 52.5% (active)

**Q.** With `O=C(NC(NNc1ccc([N+](=O)[O-])cc1)(C(F)(F)F)C(F)(F)F)c1ccccc1Cl` as the molecule, how does the inhibition read?
**A.** 18.4% (inactive)

**Q.** With `O=[N+]([O-])c1ccc(/C=N/Nc2ccnc3cc(Cl)ccc23)o1` as the molecule, how does the inhibition read?
**A.** 44% (active)

**Q.** Which inhibition does the source give for `CC(=O)COc1ccc2c(-c3cccc([N+](=O)[O-])c3)cc(=O)oc2c1` here?
**A.** 67.2% (active)

**Q.** Which inhibition does the source give for `OC[C@@H]1CN(Cc2ccc(-c3ccccc3)cc2)C[C@H](n2cnc3c(NC4CCC4)ncnc32)O1` here?
**A.** 53.4% (active)

**Q.** With `COC(=O)c1ccc(NC(=O)CSc2ccc(-c3ccccn3)nn2)cc1` as the molecule, how does the inhibition read?
**A.** 52.9% (active)

**Q.** With `COc1ccc(C2=CC(=O)OC3(CCCCC3)O2)cc1` as the molecule, how does the inhibition read?
**A.** 63.9% (active)

**Q.** For `Cc1cc(SC#N)cc(C)c1NC(=O)CCl`, which inhibition is on record?
**A.** 52.8% (active)

**Q.** For `O=C(COc1ccc2c3c(c(=O)oc2c1)CCCC3)NCc1ccccn1`, which inhibition is on record?
**A.** 57.6% (active)

**Q.** For `Cc1sc2ncnc(NCCc3ccc(S(N)(=O)=O)cc3)c2c1C`, which inhibition is on record?
**A.** 53% (active)

**Q.** For `Cc1ccc(N2CC(C(=O)Nc3nc4ccc(S(C)(=O)=O)cc4s3)CC2=O)cc1C` (centres undefined), which inhibition is on record?
**A.** 44.6% (active)

**Q.** For `Cc1ccc2[nH]c3c(c2c1)CCN1C(=O)OC(C)(C)C31C` (centres undefined), which inhibition is on record?
**A.** 53.7% (active)

**Q.** For `CCn1c2ccccc2c2cc(/C=N/n3cnnc3)ccc21`, which inhibition is on record?
**A.** 30.4% (inactive)

**Q.** With `COc1cccc(COC(=O)C2CC(=O)N(Cc3ccco3)C2)c1OC` (centres undefined) as the molecule, how does the inhibition read?
**A.** 30.3% (inactive)

**Q.** With `CS(=O)(=O)N1CCc2cc(-c3csc(NC(=O)Cc4cccs4)n3)ccc21` as the molecule, how does the inhibition read?
**A.** 53.8% (active)

**Q.** With `CC(=O)C(C(C)=O)c1c(Cl)c(O)c(O)c2c(C(=O)c3ccccc3)coc12` as the molecule, how does the inhibition read?
**A.** 100% (active)

**Q.** With `CC(Oc1ccc(S(=O)(=O)N2CCCC2)cc1[N+](=O)[O-])C(=O)NC(C)c1ccccc1` (centres undefined) as the molecule, how does the inhibition read?
**A.** 52.3% (active)

**Q.** With `O=[N+]([O-])c1cnccc1Nc1ccc(Cl)cc1` as the molecule, how does the inhibition read?
**A.** 64.1% (active)

**Q.** For `Cc1cc(=O)oc2cc(OCC(=O)N3CCN(C(=O)C4COc5ccccc5O4)CC3)ccc12` (centres undefined), which inhibition is on record?
**A.** 49% (active)
